This is part of a sample that, as a whole, favours compounds with a hit. Of some 83,000 tested, about 20% had one in any assay.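 The test compound was applied at a single concentration to cells in 96-well plates for 48 hours, and percent growth was recorded.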 A number with no mark means an inactive call. Calls of active or inactive are those of the source. Rule for the calls: active = growth percent below 10; inactive = the rest.

The test system of this assay is MDA-MB-468 breast. The assay can be described thus: NCI-60 one-dose screen, 48 h (100 = growth as untreated, 0 = no growth, -100 = all killed). Conditions: 10 µM unless noted.
For the compound `Nc1nc(N)c2c(n1)NC(c1ccc(F)cc1)CC(c1ccc(Nc3nc(NCCO)nc(Nc4ccc(Cl)cc4)n3)cc1)=N2` (configuration not stated), the growth is -68.5% (active).

With `O=c1c2c(c(=O)n1O)c1c3ccc[nH]c3nc1c1nc3[nH]cccc3c12`, the growth is 64%. For `C=C1C(=O)O[C@H]2[C@H]1CC/C(CNC(=O)C(C)c1ccc(CC(C)C)cc1)=C\CC[C@@]1(C)O[C@@H]21` (some centres not stated) the value was -23.5% (active); for `CCNCCNc1cc(-c2ccc(C(F)(F)F)cc2)c(C#N)c2nc3ccccc3n12`, -73.6% (active).

On to `CC(C)C(=O)Nc1ccc(-c2nc(-c3cccc(OCCN4CCOCC4)c3)c(-c3ccnc(Br)c3)[nH]2)cc1`, for which the growth was 23.2%. For `Cc1ccc([P+](Cc2ccc([N+](=O)[O-])cc2)(c2ccc(C)cc2)c2ccc(C)cc2)cc1` the value was -11.7% (active). Next, `N#Cc1ncc(-c2ccc(F)c(F)c2F)c(NC2CCCCCC2)n1`: 86.1%.

Source of the values: PubChem BioAssay (NCI).
